Measurements taken from PubChem BioAssay (NCATS).
Records with an inconclusive call do not appear. Calls of active or inactive are those of the source. Unless noted, calls follow the shape of the dose curve; as a rule, active = well fitted curve in the direction sought with a large enough effect; inconclusive = small, poorly fitted or top-dose-only effect, or another doubt; inactive = no such curve, though single readings can be large; an effect the other way counts as inactive or inconclusive.

How the values were obtained:
[1] = biological target: Lysosomal acid glucosylceramidase (Homo sapiens) (UniProt P04062); assay: Glucocerebrosidase-p2 (AID 348; in the data active = potency below about 10 µM; also: potency is read from the fitted curve at half-maximal effect); settings: purified GBA, blue fluorogenic substrate, 40 min
Method in brief: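 Normal human glucocerebrosidase (0.2 nM) with blue fluorogenic substrate (80 uM final) in citrate/phosphate pH 5.9 with 10mM sodium taurocholate, 0.01% tween-20; 40 min RT, NaOH/glycine stop; fluorescence Ex 365/Em 440; AC50 from a titration from 0.6 nM upwards.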

[2] = biological target: Cytochrome P450 1A2 (Homo sapiens) (UniProt P05177); assay: p450-cyp1a2 (AID 410; calls by dose curve; also: potency is read from the fitted curve at half-maximal effect;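 as to activity change, negative = inhibition: -100% = full effect of reference inhibitor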); settings: recombinant CYP1A2, luciferin-ME demethylation, luminescence; series mostly up to 57 µM
Method in brief: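 Luminescent demethylation readout: Luciferin-ME (100uM, equal to Km) turned over by 20nM CYP1A2 for 60 min at room temperature after NADPH regeneration addition, following 10 min compound preincubation. Normalization used 57 uM furafylline as full inhibition.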

[3] = NFAT Signaling Pathway (AID 444; active = well fitted curve in either direction with a large enough effect, not every such curve was filed as active;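 also: carbachol stimulus at about its EC50 of 1 µM final; % is scaled to controls: 0 for no effect and ±100 for the full control effect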); settings: Jurkat NFAT-bla M1, carbachol, beta-lactamase ratio, 5 h; at 7.69 µM (top of the series) unless noted
Method in brief: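 Read-out: CCF4 FRET ratio (460 nm/530 nm) after 1 h RT dye loading, used for %activity and AC50 from titration series. Cells: Jurkat NFAT-β-lactamase/M1 line, treated with compound plus 1 uM carbachol for 5 h, 37 °C.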

[4] = Stat Signaling Pathway (AID 446; active = well fitted curve in either direction with a large enough effect, not every such curve was filed as active;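 also: ME-180 cervical cancer cells given 40 pM IL-6 alongside compound; SIE-controlled beta-lactamase reporter measured as 460/530 nm FRET emission ratio; % is scaled to controls: 0 for no effect and ±100 for the full control effect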); settings: ME-180 SIE beta-lactamase reporter, IL-6 stimulated, 5 h; at 7.69 µM (top of the series) unless noted
Method in brief: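 Overnight-plated ME-180 cells bearing a STAT Inducible Element beta-lactamase reporter; 5 h co-exposure to compound and 40 pM IL-6; values normalized to 300 pM IL-6 and 125 nM JAK inhibitor controls.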

[5] = biological target: Glucocorticoid receptor (Homo sapiens) (UniProt P04150); assay: GR-GFP Redistribution (AID 450;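 active = compounds whose dose series gives a full or clear partial fitted curve of increased nuclear translocation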; also: potency is read from the fitted curve at half-maximal effect); settings: U2OS GR-GFP nuclear translocation, laser cytometry, 2 h
[6] = biological target: Glucocorticoid receptor (Homo sapiens) (UniProt P04150); assay: GR-EFC Redistribution (AID 451; calls by dose curve; also: potency is read from the fitted curve at half-maximal effect); settings: CHO-K1 GR-EFC translocation, beta-gal luminescence, 2 h
Method in brief: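 Translocation of GR-ED fusion to nuclear EA restores b-gal, read by luminescence after 1 h room-temperature detection. Engineered CHO-K1 biosensor cells, 1,000/well, exposed 2 h at 37 C to titrations up to 46 uM final.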

[7] = biological target: Mitogen-activated protein kinase 10 (Mus musculus) (UniProt Q61831); assay: JNK3 AlphaScreen Assay (AID 530; active = well fitted curve in either direction with a large enough effect, not every such curve was filed as active;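 also: kinase came from lysate of stimulated human HepG2 cells; signal reports phosphorylation of biotinylated GST-cJun 1-79 at Ser73 with 10 µM ATP; % is scaled to controls: 0 for no effect and ±100 for the full control effect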); settings: JNK3 lysate, c-Jun phosphorylation; series mostly up to 57.1 µM
Method in brief: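 qHTS titrations with 15 min compound pre-incubation before adding ATP (10 uM final). Read-out: AlphaScreen of Ser73-phosphorylated biotin-GST-cJun using HepG2 lysate JNK3 activated by IL-1β and TNFα.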

[8] = biological target: 3',5'-cyclic-AMP phosphodiesterase 4B (Homo sapiens) (UniProt Q07343); assay: qHTS Assay for Inhibitors of PDE-IV (AID 607; active = well fitted activation curve with a large enough effect in the main read-out, with a control signal flat, not every such curve was filed as active; also: potency is read from the fitted curve at half-maximal effect); settings: HEK293 ACTOne CNG channel cells, membrane potential fluorescence; series mostly up to 22.9 µM
Method in brief: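 Live HEK293 cells with a modified cyclic nucleotide-gated (CNG) channel report intracellular cAMP via membrane-potential dye fluorescence (ex 535/em 590 nm). Endogenous PDE-IV was targeted. Compounds were tested at up to 22.9 uM final; RO 20-1724 100 uM served as control.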

[9] = biological target: Cytochrome P450 3A4 (Homo sapiens) (UniProt P08684); assay: qHTS Assay for Activators of Cytochrome P450 3A4 (AID 885); settings: recombinant CYP3A4, Luciferin-PPXE luminescence, 60 min; series mostly up to 57.1 µM; also: nearly all actives have a fitted effect of over 65% in size
Method in brief: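 Using 20nM recombinant human CYP3A4 in potassium phosphate (200mM), substrate Luciferin-PPXE at 25uM, luminescent luciferin detection followed a 60-min RT NADPH reaction; data scaled to 57 uM ketoconazole.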

[10] = biological target: Cytochrome P450 2C19 (Homo sapiens) (UniProt P33261); assay: qHTS Assay for Inhibitors and Substrates of Cytochrome P450 2C19 (AID 899); settings: recombinant CYP2C19, luciferin-H EGE luminescence; series mostly up to 57.1 µM; also: potency is read from the fitted curve at half-maximal effect; nearly all actives have a fitted effect of over 60% in size
Method in brief: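 Reactions contain 5nM enzyme, 10uM Luciferin-H EGE (KM) and 50mM KPO4; compound preincubates 10 min at 37C, NADPH regeneration starts turnover for 60 min. Luminescence after detection reagent gives activity.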

[11] = biological target: Dual specificity protein kinase CLK4 (Homo sapiens) (UniProt Q9HAZ1); assay: qHTS Assay for Inhibitors of CDC-like Kinase 4 (Kinase-Glo Assay) (AID 1770); settings: recombinant Clk4, Kinase-Glo ATP depletion luminescence; series mostly up to 66.7 µM; also: nearly all actives have a fitted effect of over 65% in size; also: potency is read from the fitted curve at half-maximal effect
Method in brief: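 25 nM Clk4 with 100 uM RS repeat peptide and 1 uM ATP (final) in Tris pH7.5, 10 mM MgCl2, 4.5 h at room temperature. Remaining ATP measured by Kinase-Glo luciferase luminescence.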

[12] = biological target: Dual specificity protein kinase CLK4 (Homo sapiens) (UniProt Q9HAZ1); assay: qHTS Assay for Inhibitors of CDC-like Kinase 4 (ADP-Glo Assay) (AID 1771); settings: recombinant CLK4, ADP-Glo luminescence; series mostly up to 80 µM; also: nearly all actives have a fitted effect of over 70% in size; also: potency is read from the fitted curve at half-maximal effect
Method in brief: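 ADP production was read by ADP-Glo luminescence after residual ATP depletion, following 1 h room-temperature reaction of 25 nM Clk4, 1 uM ATP and 100 uM RS peptide with MgCl2, EGTA, DTT and Triton X-100.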

[13] = biological target: Dual specificity protein kinase CLK4 (Homo sapiens) (UniProt Q9HAZ1); assay: qHTS Assay for Inhibitors of CDC-like Kinase 4 (ADP-FP Assay) (AID 1795); settings: Transcreener ADP fluorescence polarization; series mostly up to 50 µM; also: nearly all actives have a fitted effect of over 60% in size; also: potency is read from the fitted curve at half-maximal effect
Method in brief: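 Recombinant Clk4 (6.25 nM) phosphorylated 100 uM RS repeat peptide with 1 uM ATP in 25 mM Tris pH 7.5, 10 mM MgCl2, 0.5 mM EGTA, 2.5 mM DTT, 0.01% Triton X-100 for 1 h. ADP was detected by Transcreener ADP2 competitive fluorescence polarization after 30 min at room temperature.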

[14] = biological target: Ubiquitin carboxyl-terminal hydrolase 1 (Homo sapiens) (UniProt O94782); assay: Inhibitors of USP1/UAF1: Pilot qHTS (AID 504865); settings: purified USP1/UAF1, Ub-rhodamine cleavage fluorescence; series mostly up to 54.9 µM;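 also: rhodamine fluorescence freed from ubiquitin-rhodamine substrate followed over time; top concentration of the series differs between compounds; % is scaled to controls: 0 for no effect and ±100 for the full control effect; nearly all actives have a fitted effect of over 35% in size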
Method in brief: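 USP1/UAF1 complex at 1 nM preincubated 15 min at room temperature with compound, then Ub-Rho substrate added at 150 nM final. Fluorescence (480/540 nm) read kinetically in 50 mM HEPES pH 7.8, 0.5 mM EDTA, 1 mM TCEP, 0.1 mg/ml BSA, 0.01% Tween-20.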

[15] = Primary qHTS for small molecule stabilizers of the endoplasmic reticulum resident proteome: Secreted ER Calcium Modulated Protein (SERCaMP) assay (AID 1508630); settings: SH-SY5Y GLuc-SERCaMP (Gaussia luciferase released on ER calcium loss) secretion, thapsigargin, luminescence; series mostly up to 38.4 µM; also: % is scaled to controls: 0 for no effect and ±100 for the full control effect
Method in brief: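 The SH-SY5Y reporter protocol was run at 3 concentrations up to 38.3 uM (primary) or 11 concentrations (follow-up): 16 h compound, 100 nM thapsigargin for 4 h, then extracellular luciferase luminescence.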

[16] = biological target: Cytochrome P450 3A4 (Homo sapiens) (UniProt P08684); assay: qHTS Assay for Inhibitors and Substrates of Cytochrome P450 3A4 (AID 884); settings: recombinant CYP3A4, Luciferin-PPXE luminescence; series mostly up to 57.1 µM; also: potency is read from the fitted curve at half-maximal effect; nearly all actives have a fitted effect of over 50% in size
Method in brief: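 Luminescent readout of luciferin produced by CYP3A4 (20 nM) dealkylation of Luciferin-PPXE, 25 uM (its KM). NADPH-driven reaction ran 60 min at RT after 10 min compound preincubation; data scaled to 57 uM ketoconazole as 100% inhibition.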

[17] = biological target: Cytochrome P450 2C9 (Homo sapiens) (UniProt P11712); assay: qHTS Assay for Inhibitors and Substrates of Cytochrome P450 2C9 (AID 883); settings: recombinant CYP2C9, luciferin-H luminescence, 60 min; series mostly up to 57.1 µM; also: % is scaled to controls: 0 for no effect and ±100 for the full control effect; nearly all actives have a fitted effect of over 60% in size
Method in brief: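 Turnover of Luciferin-H (100uM, KM) by 10nM human CYP2C9 was measured over 60 min at 37C with NADPH regeneration; inhibitors and some substrates reduce luminescence. Data normalized to sulphaphenazole 57uM.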

[18] = qHTS Assay for Identification of Small Molecule Agonists for Hypoxia Response Element Signaling Pathway (AID 914; active = well fitted activation curve with a large enough effect in the signal ratio, with a control signal flat, not every such curve was filed as active; the % refers to the signal ratio; also: potency is read from the fitted curve at half-maximal effect); settings: ME-180 (cervical carcinoma) HRE-bla reporter, beta-lactamase ratio, CoCl2, 17 h; activation: stronger effect = higher value
Method in brief: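 AC50 values come from titration-series %Activity, taken as the 460/530nm ratio of CCF4 fluorescence (excitation 405nm). CellSensor HRE-bla ME-180 cells were treated 17 hours at 37 C with compound plus an EC50 level of CoCl2.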

Chain of Cytochrome P450 2C19 (Homo sapiens) (P33261 whole entry, looked up): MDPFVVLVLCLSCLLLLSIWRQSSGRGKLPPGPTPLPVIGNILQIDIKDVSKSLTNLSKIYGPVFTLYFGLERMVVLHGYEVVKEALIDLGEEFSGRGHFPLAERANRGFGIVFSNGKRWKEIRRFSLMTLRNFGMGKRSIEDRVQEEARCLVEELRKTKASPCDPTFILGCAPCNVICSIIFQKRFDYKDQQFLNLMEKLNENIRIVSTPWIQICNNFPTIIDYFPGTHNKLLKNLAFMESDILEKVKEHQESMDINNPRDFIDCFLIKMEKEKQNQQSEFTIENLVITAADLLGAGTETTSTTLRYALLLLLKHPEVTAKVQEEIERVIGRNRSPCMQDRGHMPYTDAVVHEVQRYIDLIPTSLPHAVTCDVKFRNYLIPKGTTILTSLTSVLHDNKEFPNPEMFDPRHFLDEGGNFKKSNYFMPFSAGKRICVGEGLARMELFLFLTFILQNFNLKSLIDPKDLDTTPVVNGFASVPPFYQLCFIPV
Chain of Lysosomal acid glucosylceramidase (Homo sapiens) (P04062 whole entry, looked up): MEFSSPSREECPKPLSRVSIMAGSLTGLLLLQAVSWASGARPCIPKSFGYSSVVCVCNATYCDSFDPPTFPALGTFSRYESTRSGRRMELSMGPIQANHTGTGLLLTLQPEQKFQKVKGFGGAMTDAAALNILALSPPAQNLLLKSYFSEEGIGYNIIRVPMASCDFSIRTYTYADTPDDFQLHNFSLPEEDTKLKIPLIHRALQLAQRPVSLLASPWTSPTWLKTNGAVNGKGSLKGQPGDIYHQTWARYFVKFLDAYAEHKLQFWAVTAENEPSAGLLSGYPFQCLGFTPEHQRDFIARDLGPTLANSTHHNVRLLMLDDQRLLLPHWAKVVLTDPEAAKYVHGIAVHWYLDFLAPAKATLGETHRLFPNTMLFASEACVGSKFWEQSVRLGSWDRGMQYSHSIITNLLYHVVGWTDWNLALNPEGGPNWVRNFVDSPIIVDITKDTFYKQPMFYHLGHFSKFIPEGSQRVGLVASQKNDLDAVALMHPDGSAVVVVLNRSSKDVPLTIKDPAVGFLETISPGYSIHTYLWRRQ
Chain of Dual specificity protein kinase CLK4 (Homo sapiens) (Q9HAZ1 whole entry, looked up): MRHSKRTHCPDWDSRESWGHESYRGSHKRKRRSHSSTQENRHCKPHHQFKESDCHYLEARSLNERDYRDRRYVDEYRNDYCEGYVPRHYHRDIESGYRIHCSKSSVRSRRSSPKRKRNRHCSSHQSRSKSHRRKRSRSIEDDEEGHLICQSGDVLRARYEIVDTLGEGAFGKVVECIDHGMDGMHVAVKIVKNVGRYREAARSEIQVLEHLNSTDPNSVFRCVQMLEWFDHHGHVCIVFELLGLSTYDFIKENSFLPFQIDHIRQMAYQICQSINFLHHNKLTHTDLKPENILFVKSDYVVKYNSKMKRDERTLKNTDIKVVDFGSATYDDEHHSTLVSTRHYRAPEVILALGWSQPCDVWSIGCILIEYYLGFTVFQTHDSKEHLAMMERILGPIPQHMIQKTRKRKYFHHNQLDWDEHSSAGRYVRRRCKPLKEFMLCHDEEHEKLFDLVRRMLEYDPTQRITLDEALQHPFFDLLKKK
Chain of Cytochrome P450 3A4 (Homo sapiens) (P08684 whole entry, looked up): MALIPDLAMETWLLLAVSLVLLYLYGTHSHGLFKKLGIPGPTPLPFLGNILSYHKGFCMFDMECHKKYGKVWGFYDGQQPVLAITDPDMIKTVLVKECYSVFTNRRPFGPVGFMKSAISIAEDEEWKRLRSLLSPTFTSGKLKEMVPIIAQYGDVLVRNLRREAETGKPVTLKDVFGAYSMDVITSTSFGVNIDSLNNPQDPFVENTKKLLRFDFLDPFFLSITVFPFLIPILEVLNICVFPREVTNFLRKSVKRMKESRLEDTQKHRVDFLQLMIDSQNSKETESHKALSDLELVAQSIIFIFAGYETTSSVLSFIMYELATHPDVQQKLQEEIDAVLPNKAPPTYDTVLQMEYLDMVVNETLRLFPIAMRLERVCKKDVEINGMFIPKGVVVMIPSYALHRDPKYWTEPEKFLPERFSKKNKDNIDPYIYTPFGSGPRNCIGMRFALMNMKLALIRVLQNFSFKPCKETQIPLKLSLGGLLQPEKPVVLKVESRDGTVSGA
Chain of 3',5'-cyclic-AMP phosphodiesterase 4B (Homo sapiens) (Q07343 whole entry, looked up): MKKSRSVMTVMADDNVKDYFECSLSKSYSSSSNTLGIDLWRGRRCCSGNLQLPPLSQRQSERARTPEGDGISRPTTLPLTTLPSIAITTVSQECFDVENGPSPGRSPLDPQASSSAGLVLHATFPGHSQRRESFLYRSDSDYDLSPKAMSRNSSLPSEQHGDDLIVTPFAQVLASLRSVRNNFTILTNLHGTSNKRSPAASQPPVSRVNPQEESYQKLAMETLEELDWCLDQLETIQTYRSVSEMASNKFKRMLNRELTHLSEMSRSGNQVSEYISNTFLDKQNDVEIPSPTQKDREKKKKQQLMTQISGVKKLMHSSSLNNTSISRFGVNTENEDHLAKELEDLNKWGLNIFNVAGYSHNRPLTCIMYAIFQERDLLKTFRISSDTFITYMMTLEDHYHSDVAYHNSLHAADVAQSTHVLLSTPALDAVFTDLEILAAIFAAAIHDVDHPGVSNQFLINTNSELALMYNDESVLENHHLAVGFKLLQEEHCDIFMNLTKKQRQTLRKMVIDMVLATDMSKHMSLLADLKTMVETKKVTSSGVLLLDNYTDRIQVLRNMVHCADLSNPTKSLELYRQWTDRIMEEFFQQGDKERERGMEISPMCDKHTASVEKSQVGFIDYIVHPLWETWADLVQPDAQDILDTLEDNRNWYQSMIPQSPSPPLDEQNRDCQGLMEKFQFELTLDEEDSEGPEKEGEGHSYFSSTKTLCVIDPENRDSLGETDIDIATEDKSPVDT
Chain of Ubiquitin carboxyl-terminal hydrolase 1 (Homo sapiens) (O94782 whole entry, looked up): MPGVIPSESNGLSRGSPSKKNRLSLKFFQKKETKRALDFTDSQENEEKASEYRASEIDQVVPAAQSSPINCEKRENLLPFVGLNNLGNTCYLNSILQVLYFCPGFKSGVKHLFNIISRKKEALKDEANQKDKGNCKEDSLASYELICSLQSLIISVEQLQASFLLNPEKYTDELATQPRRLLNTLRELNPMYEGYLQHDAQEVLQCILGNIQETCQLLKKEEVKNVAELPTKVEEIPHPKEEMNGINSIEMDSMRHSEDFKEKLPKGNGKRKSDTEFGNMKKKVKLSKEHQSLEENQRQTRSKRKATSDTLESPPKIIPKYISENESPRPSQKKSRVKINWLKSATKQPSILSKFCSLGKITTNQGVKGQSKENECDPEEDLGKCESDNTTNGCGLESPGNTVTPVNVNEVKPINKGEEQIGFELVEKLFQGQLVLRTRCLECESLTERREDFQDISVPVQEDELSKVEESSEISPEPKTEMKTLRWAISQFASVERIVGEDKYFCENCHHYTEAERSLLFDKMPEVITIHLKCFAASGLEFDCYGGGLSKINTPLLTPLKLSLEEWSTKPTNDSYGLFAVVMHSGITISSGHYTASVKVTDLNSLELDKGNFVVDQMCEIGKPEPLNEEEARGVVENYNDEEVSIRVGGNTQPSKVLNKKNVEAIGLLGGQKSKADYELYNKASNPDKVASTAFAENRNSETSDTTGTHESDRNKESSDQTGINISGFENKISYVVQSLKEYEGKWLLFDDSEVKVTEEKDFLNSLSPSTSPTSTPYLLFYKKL
Chain of Glucocorticoid receptor (Homo sapiens) (P04150 whole entry, looked up, the tested form may be a part): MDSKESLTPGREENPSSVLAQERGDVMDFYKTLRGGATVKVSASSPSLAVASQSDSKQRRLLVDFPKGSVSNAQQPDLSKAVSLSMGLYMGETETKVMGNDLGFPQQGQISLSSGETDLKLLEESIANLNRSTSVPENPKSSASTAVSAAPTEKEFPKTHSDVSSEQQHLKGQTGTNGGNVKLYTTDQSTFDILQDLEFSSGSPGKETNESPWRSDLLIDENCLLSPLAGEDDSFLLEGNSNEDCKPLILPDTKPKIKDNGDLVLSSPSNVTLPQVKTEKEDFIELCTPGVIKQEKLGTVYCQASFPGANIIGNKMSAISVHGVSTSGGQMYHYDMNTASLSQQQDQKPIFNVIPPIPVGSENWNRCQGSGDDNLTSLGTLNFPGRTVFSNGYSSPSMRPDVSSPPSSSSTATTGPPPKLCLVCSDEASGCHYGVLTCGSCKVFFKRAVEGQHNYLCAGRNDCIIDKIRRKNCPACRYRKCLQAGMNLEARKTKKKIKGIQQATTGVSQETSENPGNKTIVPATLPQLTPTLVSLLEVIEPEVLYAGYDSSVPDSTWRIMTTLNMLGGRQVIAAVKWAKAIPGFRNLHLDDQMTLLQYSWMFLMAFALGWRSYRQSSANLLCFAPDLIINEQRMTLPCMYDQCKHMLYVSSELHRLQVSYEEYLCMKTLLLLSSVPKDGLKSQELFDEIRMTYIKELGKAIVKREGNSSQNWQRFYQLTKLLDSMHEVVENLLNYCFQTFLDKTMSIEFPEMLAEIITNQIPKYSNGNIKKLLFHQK
Chain of Cytochrome P450 1A2 (Homo sapiens) (P05177 whole entry, looked up): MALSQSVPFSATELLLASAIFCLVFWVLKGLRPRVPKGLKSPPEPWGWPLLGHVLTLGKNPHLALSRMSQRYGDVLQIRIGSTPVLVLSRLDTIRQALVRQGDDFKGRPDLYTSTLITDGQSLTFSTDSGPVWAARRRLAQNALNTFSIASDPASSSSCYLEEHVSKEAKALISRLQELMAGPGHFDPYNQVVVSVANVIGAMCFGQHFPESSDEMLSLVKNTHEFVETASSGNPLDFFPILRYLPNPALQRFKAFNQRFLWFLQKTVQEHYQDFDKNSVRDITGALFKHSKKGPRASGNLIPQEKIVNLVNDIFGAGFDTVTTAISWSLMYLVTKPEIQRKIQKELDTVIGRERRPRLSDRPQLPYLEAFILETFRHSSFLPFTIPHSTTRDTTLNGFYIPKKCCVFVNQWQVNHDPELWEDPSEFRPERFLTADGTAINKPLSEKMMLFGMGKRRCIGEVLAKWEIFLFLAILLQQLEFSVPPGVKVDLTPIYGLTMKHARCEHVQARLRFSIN

c1ccc(Nc2ncnc3ccc(-c4ccoc4)cc23)cc1
active: Potency [2] 1.58 µM | Potency [10] 2 µM | Potency [11] 0.708 µM | Potency [12] 0.631 µM | Potency [13] 0.447 µM
inactive: Potency [1] > 11.4 µM | activity change, negative = inhibition [3] 14.5% | activity, negative = inhibition [4] -4.75% | Potency [5] > 46 µM | Potency [6] > 46 µM | Potency [7] | Potency [8] | Potency [9] | Potency [14] | outcome [15]

COc1cccc(Cn2c(=O)c(-c3cn(C)c4ccccc34)nc3cnc(OC)nc32)c1
active: Potency [2] 15.8 µM | Potency [16] 7.94 µM
inactive: Potency [1] > 11.4 µM | activity change, negative = inhibition [3] 1.88% | Potency [5] > 9.22 µM | Potency [6] > 46 µM | Potency [7] | Potency [8] | Potency [9] | Potency [11] | Potency [12] | Potency [13] | Potency [14] | outcome [15]

COc1cccc(-c2ccc3ncnc(N(C)C)c3c2)c1
inactive: Potency [1] > 11.4 µM | activity change, negative = inhibition [3] 27.5% | activity, negative = inhibition [4] -13.9% | Potency [5] > 46 µM | Potency [6] > 46 µM | Potency [7] | Potency [8] | Potency [9] | Potency [14] | outcome [15]
active: Potency [2] 0.794 µM | Potency [16] 7.94 µM | Potency [10] 3.16 µM | Potency [11] 4.47 µM | Potency [12] 3.16 µM | Potency [13] 2.51 µM

CCNc1ncc2nc(-c3ccc(OC)cc3)c(=O)n(Cc3ccc(F)cc3)c2n1
inactive: Potency [1] > 11.4 µM | Potency [2] | Potency [5] > 9.22 µM | Potency [6] > 46 µM | Potency [7] | Potency [17] | Potency [11] | Potency [12] | Potency [13] | outcome [15]

CN(C)c1ncc2nc(-c3ccc(Cl)cc3)c(=O)n(-c3ccccc3)c2n1
active: Potency [2] 5.01 µM | Potency [8] 1 µM | Potency [18] 2.51 µM
inactive: Potency [1] > 11.4 µM | Potency [6] > 46 µM | Potency [7] | Potency [11] | Potency [12] | Potency [13] | Potency [14] | outcome [15]

c1ccc(CNc2ncnc3ccc(-c4ccc5c(c4)OCO5)cc23)cc1
inactive: Potency [1] > 11.4 µM | activity change, negative = inhibition [3] -4.08% | activity, negative = inhibition [4] -5.81% | Potency [5] > 46 µM | Potency [6] > 46 µM | Potency [7] | Potency [9] | Potency [14] | outcome [15]
active: Potency [2] 0.2 µM | Potency [16] 2 µM | Potency [10] 3.16 µM | Potency [11] 0.158 µM | Potency [12] 0.178 µM | Potency [13] 0.0355 µM
